Screening data as filed in PubChem BioAssay.
In the library only some 0.9% were active in any assay of this set; here they are far more common.
SRC3 TRFRET art – TR-FRET detection interference compounds, artefact control for PPARgamma SRC-3 recruitment agonists, biochemical, TR-FRET ratio | TR-FRET ratio at 8 µM | 99,000 compounds, 0.39% hits | TR-FRET artefact counter-screen, PPARgamma/SRC-3 format; stronger effect = higher value
PPARg SRC-1 ag – PPARgamma agonists recruiting SRC-1 coactivator, primary screen, biochemical. PPARgamma-SRC-1 coactivator recruitment biochemical assay. Peroxisome proliferator-activated receptor gamma (Homo sapiens), P37231. activation, % at 8 µM. 200,000 compounds, 0.41% hits; in the data active = activation above about 19%;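 also: 0% = DMSO and 100% = reference agonist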
Target sequence (P37231 whole entry, looked up): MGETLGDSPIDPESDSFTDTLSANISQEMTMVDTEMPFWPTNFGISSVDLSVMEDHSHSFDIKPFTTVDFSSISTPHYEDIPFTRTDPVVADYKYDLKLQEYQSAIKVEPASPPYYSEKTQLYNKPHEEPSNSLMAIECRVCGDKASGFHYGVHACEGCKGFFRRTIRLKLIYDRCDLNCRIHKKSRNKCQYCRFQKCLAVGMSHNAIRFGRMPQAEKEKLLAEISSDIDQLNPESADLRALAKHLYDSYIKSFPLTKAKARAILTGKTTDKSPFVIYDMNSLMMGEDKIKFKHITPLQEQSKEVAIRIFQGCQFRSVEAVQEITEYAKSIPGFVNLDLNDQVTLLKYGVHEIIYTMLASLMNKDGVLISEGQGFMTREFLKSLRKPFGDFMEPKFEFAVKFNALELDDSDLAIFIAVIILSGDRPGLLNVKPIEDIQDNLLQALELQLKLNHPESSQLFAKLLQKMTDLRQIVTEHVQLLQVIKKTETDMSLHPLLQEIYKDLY
SRC1 TRFRET art – TR-FRET detection interference compounds, primary screen, artefact control for PPARgamma SRC-1 recruitment agonists, biochemical, TR-FRET emission ratio; TR-FRET detection artefact counter-screen; stronger effect = higher value; TR-FRET ratio at 8 µM; 99,000 compounds, 0.34% hits; AID 1051, 2008; in the data active = TR-FRET ratio above about 2300
PPARg SRC3 recr – PPARgamma agonists recruiting SRC-3 coactivator, primary screen, biochemical. Peroxisome proliferator-activated receptor gamma (Homo sapiens), P37231. 200,000 compounds, 0.26% hits. biochemical PPARgamma/SRC-3 coactivator recruitment assay. activation, % at 8 µM; in the data active = activation above about 23%;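 also: 0% = DMSO and 100% = reference agonist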
PPARg SRC2 recr – agonists of PPARg-SRC-2 recruitment, primary screen, biochemical, HTS | 200,000 compounds, 0.34% hits | PPARgamma LBD-SRC-2 recruitment | activation, % at 8 µM | Peroxisome proliferator-activated receptor gamma (Homo sapiens), P37231; in the data active = activation above about 22%;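 also: 0% = vehicle and 100% = reference agonist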
TR-FRET SRC-2 ct – TR-FRET signal artefacts, primary screen, artefact control for PPARgamma SRC-2 agonist project, biochemical. AID 1049, 2008. TR-FRET ratio at 8 µM. TR-FRET artefact counter-screen; stronger effect = higher value. 200,000 compounds, 0.4% hits
PPARg SRC2 conf – agonists of PPARgamma SRC-2 coactivator recruitment, confirmation, biochemical, HTS | biochemical SRC-2 recruitment by PPARgamma | 790 compounds, 52% hits | activation, % at 8 µM | shares compounds with PPARg SRC3 recr; in the data active = activation above about 22%;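 also: 0% = vehicle alone and 100% = reference agonist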
PPARg SRC1 conf – PPARgamma agonists recruiting SRC-1 coactivator, confirmation, biochemical; PPARgamma–SRC-1 coactivator recruitment biochemical assay; 790 compounds, 43% hits; activation, % at 8 µM; shares compounds with PPARg SRC3 recr; in the data active = activation above about 20%;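 also: 0% = vehicle wells and 100% = reference agonist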
PPARg SRC3 ag – PPARgamma-driven SRC-3 coactivator recruitment agonists, confirmation, biochemical. shares compounds with PPARg SRC3 recr. biochemical PPARgamma-SRC-3 coactivator recruitment, agonist mode. activation, % at 8 µM. 790 compounds, 29% hits; in the data active = activation above about 24%;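 also: 0% = vehicle wells and 100% = reference agonist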
An asterisk follows results filed as active; nt = no result shown. Rule as the data show it, unless noted: active = TR-FRET ratio above about 2000; inactive = the rest.

SMILES	SRC3 TRFRET art	PPARg SRC-1 ag	SRC1 TRFRET art	PPARg SRC3 recr	PPARg SRC2 recr	TR-FRET SRC-2 ct	PPARg SRC2 conf	PPARg SRC1 conf	PPARg SRC3 ag
COc1ccc(CNC(=O)CSc2cc(=O)n(C)c3ccccc23)cc1	2050*	39.8*	2843*	24.2*	25.5*	2425*	37.3*	24.4*	24.1*
C(=N\Nc1nc2ccccc2[nH]1)/c1ccncc1	1586	15.8	1761	9.3	11.2	1937	nt	nt	nt
COc1ccc2nc(SCC(=O)N3CCCCC3)c(C#N)cc2c1	1673	3.9	1902	3.5	-2.8	1479	nt	nt	nt
Cn1c(=O)cc(SCC(=O)NCc2ccco2)c2ccccc21	nt	27.8*	nt	37.6*	35.6*	2082*	33.2*	22.3*	21.1
CCn1c(SCC(=O)Nc2cc(C)on2)nnc1-c1c[nH]c2ccccc12	1745	8.4	1929	7.3	9.1	1524	nt	nt	nt
CCCC(=O)N1N=C(c2ccccc2)CC1c1cn(C)c2ccccc12 (stereo not drawn)	1691	0.5	1917	5.0	3.3	1652	nt	nt	nt
Cc1ccc(-c2cnn(-c3cccc([N+](=O)[O-])c3)c2N)cc1	nt	8.1	nt	0.1	8.4	1618	nt	nt	nt
CC(C)Sc1oc(-c2ccco2)nc1S(=O)(=O)c1ccccc1	nt	18.7*	nt	27.7*	46.2*	2119*	55.0*	46.1*	34.8*
CCSC1=NSC2=NC(=O)/C(=C\c3coc4ccccc4c3=O)C(=N)N12	1460	8.0	1609	22.9*	12.8	1696	9.0	8.1	19.5
O=C(c1ccccc1)N1CCSC1=S	nt	-2.7	nt	-4.3	-2.8	1438	nt	nt	nt
COc1cc(NC(=O)COc2ccc(Cl)cc2)ccc1-c1cc2ccccc2oc1=O	1470	-2.3	1772	1.8	-4.5	1505	nt	nt	nt
CCn1c(=O)cc(SCC(=O)NCc2ccc(C)o2)c2ccccc21	nt	10.9	nt	4.9	10.1	1550	nt	nt	nt
COc1cccc2cc(C(=O)C3=C(O)C(=O)N(Cc4ccco4)C3c3cccnc3)oc12 (stereo not drawn)	nt	27.1*	nt	40.0*	25.5*	2226*	23.1*	14.4	13.7
O=C(Oc1c(Br)cc(Br)c2cccnc12)N1CCCCC1	1960	28.7*	2129	5.0	14.7	1691	10.8	5.2	7.3
NC(=O)CSc1ncnc2c1oc1ccccc12	nt	120.1*	nt	153.4*	110.2*	4661*	76.4*	54.6*	53.0*
CN(C)c1ccc(N/C=C/C(=O)c2ccc(F)cc2)cc1	nt	7.7	nt	26.5*	21.0	1739	8.5	4.9	5.7
CCn1c(=O)cc(SCC(=O)N2CCN(c3ccccn3)CC2)c2ccccc21	2355*	39.1*	3018*	20.7	34.9*	2505*	49.6*	33.7*	33.6*
O=c1[nH]c2ccc(Cl)cc2c(-c2ccccc2)c1SC(=S)N1CCCCC1	nt	1.5	nt	15.7	22.9*	1624	3.8	1.3	0.1
COc1ccc(C2=NN(C(N)=S)C(c3ccccc3)C2)cc1 (stereo not drawn)	3054*	57.4*	3172*	29.1*	53.3*	2602*	58.7*	48.1*	41.1*
Nc1ccc2nc(SCc3cccc(F)c3)sc2c1	1490	2.6	1428	-0.9	6.9	1625	nt	nt	nt
Oc1ccccc1CNc1ccc2c(c1)OCCO2	1582	20.6*	2053	7.0	11.5	1679	5.1	2.7	3.2
CCn1c(=O)cc(SCC(=O)NCc2ccccn2)c2ccccc21	nt	20.1*	nt	18.3	25.8*	1908	26.7*	16.9	17.8
CC(=O)c1cnc(Nc2cccc(C)c2)s1	1539	2.6	1711	3.7	-10.7	1812	nt	nt	nt
C#CCn1c(=NC(=O)CN2C(=O)CCC2=O)sc2cc(S(N)(=O)=O)ccc21	1674	4.7	1763	1.4	-1.9	1657	nt	nt	nt
COc1ccc(C2=C(SC)CC2=NC(C)(C)C)cc1	1547	2.2	1682	2.5	2.0	1566	nt	nt	nt
SMILES	SRC3 TRFRET art	PPARg SRC-1 ag	SRC1 TRFRET art	PPARg SRC3 recr	PPARg SRC2 recr	TR-FRET SRC-2 ct	PPARg SRC2 conf	PPARg SRC1 conf	PPARg SRC3 ag
CCCCn1nnc(NC(=S)NC(=O)c2ccc(-c3cccc(Cl)c3Cl)o2)n1	1423	8.6	1902	-1.1	6.0	1664	nt	nt	nt
O=[N+]([O-])c1cc(Cc2ccccc2)cc(C=Nc2ccc(N3CCOCC3)cc2)c1O	2652*	50.6*	3128*	39.2*	65.0*	2504*	21.6	17.4	16.6
Cc1ccc(OC/C(O)=C(\C#N)c2nc3ccccc3s2)cc1	1383	-1.4	1627	-4.0	1.8	1565	nt	nt	nt
OCC#CCSc1nnc(-c2ccc(Br)cc2)o1	nt	12.9	nt	5.7	10.5	1717	nt	nt	nt
O=C(Cc1ccccc1)c1nnc(-c2ccccc2)o1	1636	5.2	1903	1.6	14.5	1507	nt	nt	nt
CN1CCC(=NNC(=O)C(=O)Nc2ccccc2F)CC1	1618	-3.3	1706	5.6	-3.0	1457	nt	nt	nt
CCn1c(=O)cc(OCC(=O)Nc2ccc(C)cn2)c2ccccc21	nt	-4.8	nt	-4.2	-1.1	1467	nt	nt	nt
Cc1ccc(C(=O)C2=C(O)C(=O)N(CCCn3ccnc3)C2c2ccc(OC(C)C)cc2)o1 (stereo not drawn)	nt	14.0	nt	25.9*	28.2*	2124*	9.9	6.0	7.3
CCN(CC)c1ccc(C=Nc2ccc(N(C)C)cc2)c(O)c1	nt	23.5*	nt	98.1*	77.8*	2498*	6.2	5.3	6.8
CC(=O)Oc1ccccc1N(C(C)=O)S(=O)(=O)c1cccc([N+](=O)[O-])c1	1727	1.5	1609	-0.3	0.1	1438	nt	nt	nt
COc1ccccc1C1CC(c2ccccc2)=NN1C(=S)Nc1ccccc1 (stereo not drawn)	2517*	43.1*	3073*	22.7*	37.3*	2595*	69.8*	51.4*	44.2*
Cc1[nH]c2ccccc2c1SCC(=O)N1CCC(C)CC1	1659	3.8	1569	3.7	-2.2	1696	nt	nt	nt
COc1cccc(-c2cc3c(=O)n(-c4ccccc4)c(=S)[nH]c3s2)c1	nt	23.3*	nt	21.1	30.8*	1988*	19.4	15.6	15.8
